Several values for one entry are separate records, joined by “and”; a condition that tells them apart may be missing. Equal entries are not always repeated. Screen size: about 310,000 compounds; about 17,000 (5.5%) were called active. A call without a number means that no potency is given here. Another 11% or so got no clear call; they are omitted. The sample holds actives, similar compounds and a random draw of the others, so the mix is not that of the screen. Calls follow the shape of the dose curve; as a rule, active = well fitted inhibition curve with a large enough effect; inconclusive = small, poorly fitted or top-dose-only effect, or effect the other way; inactive = no such curve, though single readings can be large or run the other way. More than one record can exist for a structure, and the calls need not agree.
Each molecule was assayed against Nuclear receptor ROR-gamma (Mus musculus) (UniProt P51450) (assay: qHTS for inhibitors of ROR gamma transcriptional activity). Settings: Drosophila S2 Gal4-RORgamma UAS-luciferase reporter, 20 h; series mostly up to 53.6 µM.
Procedure, shortened: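 In this cell-based reporter format, copper sulfate (700 uM final) drives Gal4–ROR gamma fusion expression from a metallothionein promoter in Drosophila Schneider cells; compounds preincubated 1 hr, reporter read after 20 hr at ambient temperature.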
Also: nearly all actives have a fitted effect of over 60% in size.
Potency is read from the fitted curve at half-maximal effect.

Sequence of Nuclear receptor ROR-gamma (Mus musculus) (P51450 whole entry, looked up, the tested form may be a part): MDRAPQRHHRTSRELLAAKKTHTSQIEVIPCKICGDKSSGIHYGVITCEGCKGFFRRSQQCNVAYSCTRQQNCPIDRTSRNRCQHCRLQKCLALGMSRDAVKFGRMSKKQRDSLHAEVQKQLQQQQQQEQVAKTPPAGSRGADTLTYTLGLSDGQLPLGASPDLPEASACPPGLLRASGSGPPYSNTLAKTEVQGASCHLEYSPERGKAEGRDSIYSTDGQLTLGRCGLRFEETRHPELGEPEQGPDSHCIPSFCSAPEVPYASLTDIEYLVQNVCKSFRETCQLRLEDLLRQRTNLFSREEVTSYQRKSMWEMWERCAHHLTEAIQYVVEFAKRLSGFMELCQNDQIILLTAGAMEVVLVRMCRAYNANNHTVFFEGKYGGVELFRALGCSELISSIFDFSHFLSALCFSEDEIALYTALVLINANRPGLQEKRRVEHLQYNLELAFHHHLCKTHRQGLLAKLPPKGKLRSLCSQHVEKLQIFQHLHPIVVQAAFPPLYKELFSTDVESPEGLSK

Structure (SMILES) | Potency | activity change, negative = inhibition
O=C(CCc1ccccc1)NNC(=O)c1ccc(Br)cc1 | inactive | –
CC(C)c1ccc(NC(=O)Cn2ncc3ccccc32)cc1 | inactive | –
CC(=O)Nc1ccc(N2C(=O)C3C4C=CC(CC4)C3C2=O)cc1 (configuration not stated) | inactive | –
OCC1(CCOc2ccccc2)CCN(Cc2cn[nH]c2-c2ccccc2)CC1 | inactive | –
CCc1ccc(NC(=O)C(=O)NNC(=O)c2cccs2)cc1 | inactive | –
CN(C)CCNC(=O)c1[nH]nc2c1CCc1ccccc1-2 | inactive | –
CCc1ccc(NC(=O)Cn2nc(C)c([N+](=O)[O-])c2C)cc1 | inactive | –
Cc1ccc(S(=O)(=O)N(C)CC(=O)NCCc2c[nH]c3ccccc23)cc1 | inactive | –
O=C(Nc1cccc(Cl)c1N1CCOCC1)c1cccnc1 | inactive | –
O=C(Nc1ccccc1)OCc1cc(-c2ccc(Cl)cc2)on1 | inactive | –
COc1ccc(C)cc1NC(=O)CNCc1cccs1 | inactive | –
Cc1nnc(SCC(=O)NCc2ccccc2)s1 | inactive | –
CC(C(=O)Nc1ccc(O)c(C(=O)O)c1)N1C(=O)/C(=C/c2cccs2)SC1=S (configuration not stated) | inactive | –
Cc1ccc(CN(Cc2cccnc2)C(=S)Nc2cccc(Cl)c2C)cc1 | 3.98 µM (active) | –
Cc1ccc(N(Cc2cc(=O)[nH]c3ccccc23)C(=O)CCl)cc1 | 15.8 µM (active) | –
CCOc1ccc(CC(=O)NC2CCN(Cc3ccccc3)CC2)cc1 | – | 11.1% [at 1.91 µM] (inactive)
CS(=O)(=O)c1sc(C(=O)NC(=S)Nc2ccc(OC(F)(F)F)cc2)c2c1C=CCC2 | 7.08 µM (active) | –
O=C(c1ccccc1)N1CCC(CC2CC(c3ccc(Cl)cc3)=NO2)(C(=O)NCC2CCCCC2)CC1 (configuration not stated) | inactive | –
O=S(=O)(Nc1ccccc1Br)c1cccs1 | inactive | –
O=C(Nc1ccc(O)cc1)c1ccc(NC(=O)c2ccco2)cc1 | inactive | –
CC(C(=O)NCCc1ccc(S(N)(=O)=O)cc1)N1C(=O)CC(C)(C)Sc2ccccc21 (configuration not stated) | inactive | –
CSc1cccc(NC(=S)N(Cc2ccccc2)Cc2ccccn2)c1 | 6.31 µM (active) | –
COc1ccc(NC(=S)SC)cc1OC | 20 µM (active) | –
COc1ccc(C(C(=O)NCC2CCCO2)N(C(=O)Cn2nnc3ccccc32)c2ccc(NC(C)=O)cc2)cc1OC (configuration not stated) | inactive | –
COc1cccc(-c2noc(C3CCCN(C(=O)c4ccc(F)cc4)C3)n2)c1 (configuration not stated) | – | -2.97% [at 1.91 µM] (inactive)
Cc1ccc(CC2S/C(=C(/C#N)C(=O)N3CCOCC3)N(c3ccccc3)C2=O)cc1 (configuration not stated) | inactive | –

Structure (SMILES) | Potency | activity change, negative = inhibition
Oc1ccc(CN2CCN(c3ncccn3)CC2)cc1 | inactive | –
CCOc1ccc(NC(=O)c2nc(SCC)ncc2Cl)cc1 | inactive | –
CCN(C(=O)CSc1nnc(-c2ccncc2)o1)c1ccccc1 | inactive | –
CC1=C(C(=O)OCC2CCCCC2)C(c2ccc(F)cc2)NC(=O)N1 (configuration not stated) | inactive | –
CCCNC(=O)CCc1c(C)nc2c(c(C)nn2-c2ccc(C)cc2)c1C | inactive | –
CC(C)(C)c1ccc(C(=O)N2CCN(CCNC(=O)C(=O)Nc3ccc(F)cc3)CC2)cc1 | inactive | –
O=C(NCCc1ccccc1Cl)C1CCC(=O)N(CCCc2ccccc2)C1 (configuration not stated) | inactive | –
N#Cc1ccc(S(=O)(=O)NCC(=O)OCC(=O)NCCc2ccccc2)cc1 | inactive | –
O=S(=O)(NCC1CC1)c1ccc(F)c(Cl)c1 | inactive | –
O=C(O)/C=C/C(=O)Nc1ccc(F)cc1F | inactive | –
CCOc1ccc(S(=O)(=O)Nc2nc3cc(OC)ccc3s2)cc1 | inactive | –
Cc1c(Cl)c([N+](=O)[O-])nn1Cc1ccc(C(=O)N/N=C\c2cc(Cl)ccc2O)o1 | 5.01 µM (active) | –
COc1ccccc1-c1nnc(SCC(=O)Nc2ccccc2)o1 | inactive | –
Cc1ccc(/C=N\n2c(-c3ccccc3)n[nH]c2=S)s1 | 3.98 µM (active) | –
CCOC(=O)[C@H]1[C@H]2COc3cc(OC)ccc3[C@@H]2N2C(=O)N(c3ccc(Br)cc3)C(=O)[C@@]12C | inactive | –
COc1cccc(CNC(=O)c2nnn(CC(=O)Nc3cc(C)ccc3C)c2N)c1 | inactive | –
O=C(CNC(=O)c1cccnc1)N/N=C/c1cc(Br)c(O)c(Br)c1 | inactive | –
S=C(Nc1ccc(Br)cc1Cl)N1CCC2(CC1)OCCO2 | inactive | –
COc1ccc(/C=C(/NC(=O)c2ccccc2)C(=O)Nc2cccc(C(=O)O)c2)cc1 | inactive | –
COc1ccc(C2C3=C(CCCC3=O)N(CC(=O)O)C3=C2C(=O)CCC3)cc1 | inactive | –
CC(C)c1ccc2oc(=O)cc(CN3CCN(Cc4ccccc4)CC3)c2c1 | inactive | –
CS(=O)(=O)N(CC(=O)N1CCCCCC1)c1cccc(Cl)c1Cl | inactive | –
COc1cc(/C=N/NC(=O)c2ccoc2C)ccc1OCCN1CCCCC1 | inactive | –
Cc1cc(/C=N/Nc2ccc([N+](=O)[O-])cn2)c(C)n1-c1cccc(C(=O)O)c1 | inactive | –
CN1CCN(c2ccc(NC(=O)c3ccc4c(c3)[nH]c(=O)n4Cc3ccc(F)cc3)cc2)CC1 | inactive | –
COc1ccc2c(c1)OC(O)(C(F)(F)C(F)F)CC2=O (configuration not stated) | 12.6 µM (active) | –

Structure (SMILES) | Potency | activity change, negative = inhibition
Cc1cc(NC(=O)[C@H](C)NC(=O)c2ccco2)ccc1Br | inactive | –
N#Cc1ccc(Oc2cc(C(F)(F)F)nc(-c3ccccn3)n2)cc1 | inactive | –
CC(NCC(=O)Nc1cc(Cl)cc(Cl)c1)c1ccccc1 (configuration not stated) | inactive | –
COc1cccc(/C=N/NC(=O)c2[nH]nc3c2CCc2ccccc2-3)c1O | 0.794 µM (active) | –
C[N+](C)(C)CCNC(=O)c1cc[n+](Cc2ccccc2)c(/C=N/O)c1 | inactive | –
C=CCn1c(-c2ccccc2OCC)n[nH]c1=S | 10 µM (active) | –
NC(=O)Cn1cc(/C=N\NS(=O)(=O)c2ccccc2)c2ccccc21 | inactive | –
O=C(Nc1ccn(Cc2ccccc2)n1)c1n[nH]c([N+](=O)[O-])c1Cl | 7.08 µM (active) | –
Cc1ccc(Nc2nc(-c3sc(NC(=O)c4ccccc4)nc3C)cs2)cc1 | inactive | –
CCCCCC(=O)NC(=S)NNC(=O)c1ccc([N+](=O)[O-])cc1 | 14.1 µM (active) | –
O=c1oc2ccccc2cc1-c1cn(-c2ccccc2)c(=S)[nH]1 | 1.26 µM (active) | –
COc1cc(OC)cc(-c2nc(=S)n3ccsc3n2)c1 | inactive | –
CC(=O)NCCC(=O)Nc1cc(S(=O)(=O)N2CCCCC2)ccc1Oc1cccc(C)c1 | inactive | –
Cc1ccc(NS(=O)(=O)c2c(C)[nH]c(C)c2C(=O)N2CCCCC2)c(C)c1 | inactive | –
CN(C)c1ccc(CNC(=O)CN2C(=O)COc3ccc(S(=O)(=O)N4CCCC4)cc32)cc1 | inactive | –
Nc1nc(C23CC4CC(CC(C4)C2)C3)cs1 | inactive | –
CCCCC(=O)NCc1ccc(F)cc1 | inactive | –
Cc1cc(=O)oc2cc(OCC(=O)Nc3nnc(C4CC4)s3)ccc12 | inactive | –
COc1cccc(N(CC(=O)NC2CCCC2)C(=O)Cn2nnc(-c3ccc(C)o3)n2)c1 | inactive | –
Cc1ccc(-c2ccc(/C=C(\C#N)C(N)=S)o2)c([N+](=O)[O-])c1 | 11.2 µM (active) | –
CN1CCN(NC(=O)Nc2ccc(Br)cc2)CC1 | inactive | –
O=C(CNC(=O)c1ccc(-c2ccccc2)cc1)OCc1ccc(Cl)cc1 | inactive | –
CC(=O)COc1ccc2c(-c3ccccc3)cc(=O)oc2c1 | inactive | –
COc1ccc(C2=NOC3(CC(=O)N(c4ccc(C)cc4)C3=O)C2)cc1 (configuration not stated) | inactive | –
COC(=O)Cn1cnc2scc(-c3ccc(C)c(C)c3)c2c1=O | inactive | –
COc1ccc(C2/C(=C(/O)c3ccc4c(c3)CC(C)O4)C(=O)C(=O)N2Cc2ccncc2)cc1 (configuration not stated) | inactive | –

Structure (SMILES) | Potency | activity change, negative = inhibition
CCOC(=O)C1=C(c2ccccc2)NC(=O)NC1c1cc(OC)c(OC)cc1OC (configuration not stated) | inactive | –
Nc1ccc(-c2nnc(-c3ccccc3)o2)cc1 | inactive | –
O=C(/C=C/c1ccc2c(c1)OCO2)NCc1cn2cc(Cl)ccc2n1 | inactive | –
CC1(C)Cc2c(sc(NC(=O)C(=O)N3CCOCC3)c2C#N)CO1 | inactive | –
COCCn1c(C)cc(C(=O)CSc2ncnc3sc4c(c23)CCC4)c1C | inactive | –
CCOC(=O)N1CCN(C(=O)c2cn(C)c3ccc(S(=O)(=O)N4CCCC4)cc3c2=O)CC1 | inactive | –
CCN1C(=S)N[C@@H](CCc2ccccc2)[C@H](C(=O)OC)[C@H]1C | inactive and 2.24 µM (active) | –
COc1ccc(C(C(=O)NC2CCCC2)N(CCCO)C(=O)Cn2nnc(-c3ccc(C)o3)n2)cc1 (configuration not stated) | inactive | –
CCC1CCCCN1C(=O)CSc1nc2c(c(=O)n1C)SC(C)C2 (configuration not stated) | inactive | –
COc1ccc(CCNC(=O)CCNS(=O)(=O)c2cc(Br)cnc2N)cc1OC | inactive | –
Cc1ccc(NC(=O)C/C(N)=N/O)cc1Cl | inactive | –
c1ccc(CCN2CN=C(Nc3nc4ccccc4o3)NC2)cc1 | inactive | –
CSCCC(NS(=O)(=O)c1ccccc1F)C(=O)N1CC=C(c2ccccc2)CC1 (configuration not stated) | inactive | –
Cn1cc([N+](=O)[O-])c(C(=O)Nc2cnn(Cc3ccc(F)cc3)c2)n1 | inactive | –
CCOC(=O)COn1c(=O)c(-c2ccc(OCC)cc2)[n+]([O-])c2ccccc21 | inactive | –
COc1ccc(C(=O)C2CCCN(S(=O)(=O)c3cccc(C)c3)C2)c(C)c1 (configuration not stated) | inactive | –
Cc1c2c(nc3ccccc13)-c1cccc(=O)n1C2 | 8.91 µM (active) | –
CCCCc1nc2cc(C(=O)NCCc3cnn(C)c3)ccc2o1 | inactive | –
COc1ccc(C(=O)N[C@H](C(=O)NCc2ccccc2)C(C)C)cc1 | inactive | –
Cc1ccc(Nc2nc(-c3ccc(O)cc3O)cs2)nc1 | 8.91 µM (active) | –
COc1cc(/C=N/NC(=O)c2cccnc2)ccc1OC(=O)c1cccc(Br)c1 | 11.2 µM (active) | –
CCOC(=O)c1cnc(-c2ccccc2)nc1Oc1ccc(C)cc1 | inactive | –
OCCN1CCN(C(=S)c2ccc(-c3ccccc3)cc2)CC1 | inactive | –
CN1C(=O)c2ccc(C(=O)Nc3ccc(Br)cn3)cc2C1=O | inactive | –

Reference: PubChem BioAssay AID2551 (National Center for Advancing Translational Sciences (NCATS), 2010)
